Rv3671c protease = Rv3671c serine protease inhibitors, primary screen, biochemical, fluorescence polarization, M. tuberculosis H37Rv | AID 2606, 2010 | P9WHR9 | 320,000 tested, 0.048% active | inhibition, % at 5.96 µM; in the data active means inhibition above about 38%;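 further: extracellular domain of Rv3671c used as enzyme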
UGM FP inh = M. tuberculosis UGM enzyme inhibitors, primary screen, biochemical, fluorescence polarization, single point; UDP-galactopyranose mutase (Mycobacterium tuberculosis (strain ATCC 25618 / H37Rv)), …; purified UGM, fluorescence polarization probe displacement; inhibition, % at 10 µM; 320,000 tested, 0.06% active; AID 504406, 2011; in the data active means inhibition above about 10%, passing the limit was not always enough
GDH-TPI counter-1 = GDH-TPI coupling enzyme inhibitors, primary screen, artefact control for M. tuberculosis FBA inhibitor project, biochemical, absorbance, full deck | AID 588335, 2011 | inhibition, % at 4.8 µM | GDH-TPI coupled enzyme counterscreen, NADH absorbance | 360,000 tested, 1.2% active; in the data active means inhibition above about 30%
FBA Mtb inh = Mtb FBA enzyme inhibitors, primary screen, biochemical, fluorescence, strain H37Rv; Fructose-bisphosphate aldolase (Mycobacterium tuberculosis (strain ATCC 25618 / H37Rv)), …; purified M. tuberculosis FBA, fluorescence read-out; inhibition, % at 1 µM; 360,000 tested, 2.3% active; AID 588726, 2011
Target sequence (P9WQA3 whole entry, looked up): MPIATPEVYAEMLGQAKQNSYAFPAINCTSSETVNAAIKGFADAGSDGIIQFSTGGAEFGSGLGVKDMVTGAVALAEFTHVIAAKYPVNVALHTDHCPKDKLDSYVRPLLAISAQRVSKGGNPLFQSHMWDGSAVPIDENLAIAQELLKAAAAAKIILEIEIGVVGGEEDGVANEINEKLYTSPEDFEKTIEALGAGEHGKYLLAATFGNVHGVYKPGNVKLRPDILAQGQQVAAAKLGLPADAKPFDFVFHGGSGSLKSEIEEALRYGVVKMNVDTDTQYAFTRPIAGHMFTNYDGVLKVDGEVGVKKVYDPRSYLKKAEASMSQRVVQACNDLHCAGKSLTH
Mtb bLac sens = beta-lactam sensitization of Mtb H37Rv, H37Rv. 330,000 tested, 0.27% active. AID 434955, 2010. M. tuberculosis H37Rv growth with meropenem, percent inhibition. inhibition, % at 25 µM; call rule not given here;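 further: growth measured after seven days incubation then overnight dye step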
Mtb FBA confirm = M. tuberculosis aldolase blockers, biochemical, fluorescence, strain H37Rv, confirmation. shares compounds with FBA Mtb inh. purified M. tuberculosis FBA, fluorescence read-out. inhibition, % at 1 µM. 5,600 tested, 78% active. AID 651616, 2012
GDH-TPI counter-2 = GDH-TPI coupling enzyme inhibitors, artefact control for M. tuberculosis FBA inhibitor project, biochemical, fluorescence, high throughput; shares compounds with FBA Mtb inh; GDH-TPI coupled enzyme counterscreen; inhibition, % at 1 µM; 5,600 tested, 81% active; in the data active means inhibition above about 10%
A number is an active result; - = inactive; ? = inconclusive; . = not tested or not shown; + = active, no number. The list is not random: actives were taken first. Their share in the collection is about 3.5%. Unless noted, no stated cut-off is given here; in the data, active means inhibition above about 27%; inactive means the rest.

SMILES | Rv3671c protease | UGM FP inh | GDH-TPI counter-1 | FBA Mtb inh | Mtb bLac sens | Mtb FBA confirm | GDH-TPI counter-2
CN1C(=O)c2ccc(NC(=O)c3ccc(Cl)cc3Cl)cc2C1=O | - | - | - | 37.5 | - | 95.1 | 70.0
CC(C)c1nc2oc3c(NCC4CCCO4)ncnc3c2c2c1CCC2 (stereo not given) | - | - | - | 57 | - | 181 | 151
Cc1ccc(NC(=O)C2CCN(S(=O)(=O)c3ccc4c(c3)OCCCO4)CC2)nc1 | - | - | - | - | - | . | .
COc1cccc(COc2ccc3c(C)c(Cc4ccccc4)c(=O)oc3c2)c1 | - | - | - | - | - | . | .
COc1ccccc1Cn1c(/C=C/c2ccccc2)nc2ccccc21 | - | . | - | 65 | - | 98 | 77
CCOC(=O)c1c(C)nn(-c2ccc(NC(=O)CSCC(=O)O)cc2)c1C | - | - | - | - | - | . | .
CC(C)CNS(=O)(=O)c1ccc(CCC(=O)N2CCC(C(N)=O)CC2)cc1 | - | - | - | - | - | . | .
C=CCNC(=S)Nc1cccc2ccccc12 | - | - | - | - | - | . | .
COc1ccc(C2=NN(c3ccccc3)C(c3cn(CCC(=O)O)nc3-c3ccccc3)C2)cc1 (stereo not given) | - | - | - | 108 | - | - | 19
CCOC(=O)/C(C#N)=C/c1c[nH]c2ccccc12 | - | - | - | - | - | . | .
COc1cccc(CNC(=O)c2cc(C3CC3)nc3c2cnn3C(C)C)c1 | - | - | - | - | - | . | .
CCCn1nc2cc(C(=O)NCc3ccc(OC)cc3)ccc2c1OCC | - | - | - | 48 | - | 60 | 32
NNc1ncnc2sc3c(c12)CCC3 | - | - | - | - | - | . | .
c1nc2sc3c(c2c2nnnn12)CCC3 | - | - | - | 35.8 | - | - | -
COc1cccc(NC(=O)CSc2nc3c(sc4ccccc43)c(=O)n2CCN(C)C)c1 | - | - | - | 47 | - | - | -
Cc1snnc1C(=O)NC(=S)Nc1ccccc1 | - | - | - | - | - | . | .
COC(=O)c1cc(C#N)c(N2CCN(C)CC2)nc1C | - | - | - | - | - | . | .
COCCCn1c(N)c(C(=O)NCCC(C)C)c2nc3ccccc3nc21 | - | - | - | 33.5 | - | 74.3 | 62.2
CS(=O)(=O)c1ccc(Cl)c(NC(=O)CN2CCN(S(=O)(=O)/C=C/c3ccccc3)CC2)c1 | . | . | - | - | . | . | .
COc1cc(OC)c(OC)cc1/C=N/NC(=O)c1cnccn1 | - | - | - | - | - | . | .
O=c1[nH]c2cc3c(cc2cc1C(c1nnnn1CC1CCCO1)N1CCCC1)OCO3 (stereo not given) | - | - | - | 29 | - | + | +
COc1ccc(-c2cn3cccnc3n2)cc1NC(=O)CC(C)C | - | - | - | - | - | . | .
COc1cccc2cc(-c3n[nH]c(=S)n3C)oc12 | - | - | - | 42 | - | - | -
CCc1nnc(NC(=O)CSc2nc(C)c3c(c2C#N)CCCC3)s1 | - | - | - | 55.6 | - | - | -
CCN(CC)Cc1c(O)ccc2c(=O)c(Oc3ccccc3OC)coc12 | - | - | - | 71.1 | - | + | +
SMILES | Rv3671c protease | UGM FP inh | GDH-TPI counter-1 | FBA Mtb inh | Mtb bLac sens | Mtb FBA confirm | GDH-TPI counter-2
O=C(NCc1ccco1)c1cc2nc(-c3cccs3)cc(C(F)(F)F)n2n1 | - | - | - | 37 | - | - | -
Cc1cc(C)n2ncc(C(=O)NCc3cccnc3)c2n1 | - | - | - | 42.2 | - | 42.8 | 42.5
CCc1cc(=O)oc2cc(C)cc(OCC(=O)NC(Cc3c[nH]c4ccc(O)cc34)C(=O)O)c12 (stereo not given) | - | - | - | - | - | . | .
Cc1ccc(S(=O)(=O)Nc2c(C)nn(C)c2C)c(C)c1 | - | - | - | - | - | . | .
O=C(COC(=O)c1ccc2ccccc2n1)Nc1ccccc1F | - | - | - | - | - | . | .
COc1ccc(NS(=O)(=O)c2ccc(S(=O)(=O)N3CCOCC3)cc2)cc1 | - | - | - | 45 | - | 149 | 102
CCOc1ccc(NC(c2ccccc2)P(=O)(OC)OC)cc1 (stereo not given) | - | - | - | - | - | . | .
CC(=O)C1=C(C)NC(SCC(N)=O)=C(C#N)C1CC(C)C (stereo not given) | - | - | - | - | - | . | .
Cc1cc(=O)oc2cc(NC(=O)c3ccccc3OC(F)F)ccc12 | - | - | - | 53 | - | 70 | 49
Cc1ccc(C(=O)NCC(=O)OC(C)C(=O)Nc2ccc(N(C)C)cc2)s1 (stereo not given) | - | - | - | - | - | . | .
Cc1ccccc1N(CC(=O)NC1CCCCC1)C(=O)c1csnn1 | - | - | - | - | - | . | .
Cc1cc(OCC(=O)N(C)c2ccccc2)cc2c1C(=O)CC(C)(C)O2 | - | - | - | - | - | . | .
CCCCCn1c(N)c(C(=O)NCc2cccs2)c2nc3ccccc3nc21 | - | - | . | . | - | . | .
CNc1cnc(-c2ccsc2)cn1 | . | . | - | 88.0 | . | 134.1 | 109.9
O=C(C1CCN(c2ccc(N3CCOCC3)nn2)CC1)N1CCN(c2ccc(F)cc2)CC1 | - | - | - | 33.5 | - | 39.1 | 31.8
COc1ccc(NC(=O)C2CC2)cc1OC1CCCC1 | - | - | - | 73.5 | - | 68.1 | 53.9
Cc1cc(C)c(C(=O)COC(=O)c2c(C)noc2C)cc1C | - | - | - | - | - | . | .
Cc1cc(=O)oc2cc(OCC(=O)Nc3ccc(S(=O)(=O)N(C)C)cc3)ccc12 | - | - | - | 29 | - | 101 | 64
COc1ccc(S(=O)(=O)N(NC2=NS(=O)(=O)c3ccccc32)C(=O)C(C)C)cc1 | - | - | - | - | - | . | .
Cc1csc2nc(=O)c3ccccc3n12 | . | . | - | 49.3 | . | + | 174.6
CC(c1ccccc1)n1c(S(=O)(=O)O)nc2ccccc21 (stereo not given) | - | - | - | - | - | . | .
O=C(Cc1ccc([N+](=O)[O-])cc1)OCc1ccc([N+](=O)[O-])cc1 | - | - | - | - | - | . | .
COc1ccc(C2CC(c3ccncc3)=NN2c2ccc(S(N)(=O)=O)cc2)cc1 (stereo not given) | . | . | - | 68 | . | 109 | 88
Oc1ccc(Cl)cc1C1=NNC(c2cccs2)C1 (stereo not given) | - | - | - | - | - | . | .
N#Cc1c(N)oc(-c2ccco2)c1-c1ccco1 | - | - | - | 33 | - | 42 | 26
Cc1cc(N2CCN(C)CC2)nc2ccc(NC(=O)CCC(=O)NCCC(C)C)cc12 | - | ? | - | 33 | - | - | -
Cc1ccc(C(=O)Nc2ccc(C(=O)N3CCCCC3)cc2)o1 | - | - | - | - | - | . | .

Screens from PubChem.
